Entries with a potency or affinity are not part of this list.
molecular target: Short transient receptor potential channel 4 (Mus musculus) (UniProt Q9QUQ5); experiment: calcium entry via TRPC4 opening agents – cell-based, HEK293 TRPC4/mu-opioid, Fluo-4 calcium, dose response (AID 434937); conditions: HEK293 TRPC4 cells, Fluo-4 calcium fluorescence ratio; series mostly up to 20 µM; activation ratio: at the top concentration
Sequence (Q9QUQ5 whole entry, looked up): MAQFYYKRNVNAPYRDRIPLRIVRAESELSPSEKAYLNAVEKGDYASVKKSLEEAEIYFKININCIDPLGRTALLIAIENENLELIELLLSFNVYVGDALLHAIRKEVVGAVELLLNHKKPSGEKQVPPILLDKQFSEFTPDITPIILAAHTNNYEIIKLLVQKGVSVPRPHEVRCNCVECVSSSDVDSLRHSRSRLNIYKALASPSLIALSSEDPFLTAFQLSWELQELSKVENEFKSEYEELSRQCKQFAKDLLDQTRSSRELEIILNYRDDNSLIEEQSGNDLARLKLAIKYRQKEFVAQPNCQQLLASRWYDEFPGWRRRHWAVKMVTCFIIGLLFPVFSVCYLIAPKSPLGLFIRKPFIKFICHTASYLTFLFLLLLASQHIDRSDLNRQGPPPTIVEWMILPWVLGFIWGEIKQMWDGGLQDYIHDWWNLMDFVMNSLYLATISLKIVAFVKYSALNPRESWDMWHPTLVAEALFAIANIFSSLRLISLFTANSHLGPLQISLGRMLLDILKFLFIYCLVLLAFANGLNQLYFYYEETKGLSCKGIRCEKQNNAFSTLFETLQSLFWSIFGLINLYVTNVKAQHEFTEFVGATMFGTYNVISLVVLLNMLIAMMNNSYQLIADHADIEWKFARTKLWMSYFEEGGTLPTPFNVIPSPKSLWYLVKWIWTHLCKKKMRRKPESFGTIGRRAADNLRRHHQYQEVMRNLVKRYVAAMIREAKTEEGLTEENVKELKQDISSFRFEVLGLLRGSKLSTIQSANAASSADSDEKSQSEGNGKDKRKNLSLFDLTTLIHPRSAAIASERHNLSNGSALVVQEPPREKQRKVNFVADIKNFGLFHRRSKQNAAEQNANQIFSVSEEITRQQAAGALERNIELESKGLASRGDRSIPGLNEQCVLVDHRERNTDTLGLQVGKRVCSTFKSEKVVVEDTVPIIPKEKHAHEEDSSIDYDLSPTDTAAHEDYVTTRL

Activation ratio, inactive:
CCN1CCN(c2ccc(S(=O)(=O)N3CCCCC3)cc2NC(=O)c2cccc(OC(F)F)c2)CC1 6.44
Fc1ccc(CN2C3=NCCCN3c3ccccc32)cc1 3.67
COc1ccc(-n2cc(CNCc3cnc4ccccn34)c(-c3cccc(F)c3)n2)cc1 18.8
N=c1c(C(=O)NCc2ccc(F)cc2)cc2c(=O)n3ccccc3nc2n1Cc1ccco1 -1.04
O=C1CC2(CCN(S(=O)(=O)c3ccccc3F)CC2)Oc2ccccc21 10.3
O=C1Cc2ccccc2Sc2c(OCCN3CCCCC3)cccc21 24.8
C/C(CC(=O)NCc1ccc(Cl)cc1)=N\NC(=O)COc1ccc(C)cc1Br -0.88
CCCCNc1c(-c2ccc(SC(C)CC)c(OC)c2)nc2ccc(C)cn12 (stereo not drawn) 2.43
CCOC(=O)C1NN=C(C(=O)c2ccccc2)C1c1ccc(Cl)cc1 (stereo not drawn) 0.19
O=[N+]([O-])c1ccc(N2CCN(CCOc3nonc3-c3ccccc3)CC2)c(Cl)c1 1.33
COc1ccc(-c2cc(C(=O)N3CC(C)CC(C)C3)c3ccccc3n2)cc1 (stereo not drawn) -2.31
COC(=O)c1cc(N2CCN(C)CC2)nc2ccccc12 0.38
COc1cc(C2c3c(-c4ccccc4)n[nH]c3C(=O)N2c2ccccc2)ccc1O (stereo not drawn) 0.24
O=C(c1ccccc1)c1coc2ccc(O)c(CN3CCOCC3)c12 -1.77
CN(C)S(=O)(=O)c1cccc(COC(=O)c2ccc(Cl)cc2O)c1 9.65
CCOC(=O)C1=C(C)N(c2ccccc2)C(=O)NC1c1cccc([N+](=O)[O-])c1 (stereo not drawn) 11.2
Cc1cc(=O)oc2cc(NC(=S)NCc3ccccn3)ccc12 -0.23
Cc1nnc(Sc2cc(NCCCO)c([N+](=O)[O-])c3nonc23)s1 0.21
CCOC(=O)C1=NNC(C(=O)c2ccc(Cl)cc2)C1c1ccc(OC)cc1 (stereo not drawn) -0.92
CN1CCN(NC(=O)Nc2cc(Cl)cc(Cl)c2)CC1 19.5
Cc1ccc(C[n+]2cccc(-c3ccccc3)c2)c(C)c1 -0.76
Cc1ccc(C(=O)C[n+]2cccc3cc(C)ccc32)cc1 7.71
COc1ccc(OC)c(NC(=O)COC(=O)Cc2ccc(-c3ccccc3)cc2)c1 1.33
CC(C)c1ccc(C(C)NCCS(=O)(=O)c2ccc(Br)cc2)cc1 (stereo not drawn) 40.8
Cc1ccc(C)c(N(CC(=O)NC2CCCC2)C(=O)c2csnn2)c1 2
Cc1ccc(-n2c(N)cc(=O)nc2SCC(=O)N2CCN(c3ccccc3)CC2)cc1 -0.08
N=c1c(C(=O)NCC2CCCO2)cc2c(=O)n3ccccc3nc2n1Cc1ccc(Cl)cc1 (stereo not drawn) -4.5
CN(CCNC(=O)c1ccc(/C=N/O)nc1)Cc1ccccc1 17.7
CCOC(=O)C1=C(CNCCc2ccc(Cl)cc2)NC(=O)NC1c1cccc([N+](=O)[O-])c1 (stereo not drawn) 9.04
O=C(NCC(c1ccco1)N1CCc2ccccc2C1)c1ccc(F)cc1 (stereo not drawn) 2.36
CCCc1c(-c2ccc(O)cc2)nn(-c2ccc(O)cc2)c1-c1ccc(O)cc1 73
Cc1ccc(-c2c(C(=O)N/N=C/c3ccc(OC(C)C)cc3)nnn2-c2nonc2N)cc1 8.41
CCOC(=O)CSc1nc2ccccc2c(=O)n1C1CCCC1 0.21
CCN1C(=O)/C(=C/C=C2\N(CC)c3cc(S(=O)(=O)N(C)C)ccc3N2c2ccccc2)SC1=S 17
CCCCn1c(N)c(N(CCOC)C(=O)c2ccc(-c3ccc(C(C)=O)cc3)o2)c(=O)[nH]c1=O -0.22
CC(C)CN(C(=O)C1CC1)c1c(N)n(Cc2ccccc2)c(=O)[nH]c1=O 1.05
CCOC(=O)CC(NS(=O)(=O)c1ccc(OC)c(C)c1)c1cccc([N+](=O)[O-])c1 (stereo not drawn) -1.33
Clc1ccc2nc(CN3CCCc4ccccc43)cn2c1 3.9
Cc1cc(Cl)ccc1OC(C)C(=O)Nc1ccccc1N1CCOCC1 (stereo not drawn) 57.2

molecular target: Short transient receptor potential channel 4 (Mus musculus) (UniProt Q9QUQ5); experiment: potentiation of DAMGO-evoked TRPC4 calcium signal – cell-based, HEK293 TRPC4/mu-opioid, Fluo-4 calcium, EC20 DAMGO, dose response (AID 434941;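 active = earlier screen potentiator hit that boosts the TRPC4 ion channel at some dose, with a dose response; inactive = no potentiation, no dose response, or not a prior hit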;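 also: calcium entry triggered by an EC20 dose of DAMGO at the co-expressed mu-opioid receptor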); conditions: HEK293 TRPC4/mu-opioid cells, Fluo-4 calcium fluorescence; series mostly up to 20 µM; potentiation ratio: at the top concentration

Potentiation ratio, inactive:
CCN1CCN(c2ccc(S(=O)(=O)N3CCCCC3)cc2NC(=O)c2cccc(OC(F)F)c2)CC1 -6.34
Fc1ccc(CN2C3=NCCCN3c3ccccc32)cc1 1.36
COc1ccc(-n2cc(CNCc3cnc4ccccn34)c(-c3cccc(F)c3)n2)cc1 -23.3
N=c1c(C(=O)NCc2ccc(F)cc2)cc2c(=O)n3ccccc3nc2n1Cc1ccco1 3.38
O=C1CC2(CCN(S(=O)(=O)c3ccccc3F)CC2)Oc2ccccc21 22.3
O=C1Cc2ccccc2Sc2c(OCCN3CCCCC3)cccc21 -23.9
C/C(CC(=O)NCc1ccc(Cl)cc1)=N\NC(=O)COc1ccc(C)cc1Br 2.09
CCCCNc1c(-c2ccc(SC(C)CC)c(OC)c2)nc2ccc(C)cn12 (stereo not drawn) 1.53
CCOC(=O)C1NN=C(C(=O)c2ccccc2)C1c1ccc(Cl)cc1 (stereo not drawn) 1.88
O=[N+]([O-])c1ccc(N2CCN(CCOc3nonc3-c3ccccc3)CC2)c(Cl)c1 -0.92
COc1ccc(-c2cc(C(=O)N3CC(C)CC(C)C3)c3ccccc3n2)cc1 (stereo not drawn) 1.43
COC(=O)c1cc(N2CCN(C)CC2)nc2ccccc12 2.7
COc1cc(C2c3c(-c4ccccc4)n[nH]c3C(=O)N2c2ccccc2)ccc1O (stereo not drawn) 13.6
O=C(c1ccccc1)c1coc2ccc(O)c(CN3CCOCC3)c12 3.15
CN(C)S(=O)(=O)c1cccc(COC(=O)c2ccc(Cl)cc2O)c1 29.6
CCOC(=O)C1=C(C)N(c2ccccc2)C(=O)NC1c1cccc([N+](=O)[O-])c1 (stereo not drawn) -4.99
Cc1cc(=O)oc2cc(NC(=S)NCc3ccccn3)ccc12 1.57
Cc1nnc(Sc2cc(NCCCO)c([N+](=O)[O-])c3nonc23)s1 3.63
CCOC(=O)C1=NNC(C(=O)c2ccc(Cl)cc2)C1c1ccc(OC)cc1 (stereo not drawn) 24.7
CN1CCN(NC(=O)Nc2cc(Cl)cc(Cl)c2)CC1 13.4
Cc1ccc(C[n+]2cccc(-c3ccccc3)c2)c(C)c1 1.58
Cc1ccc(C(=O)C[n+]2cccc3cc(C)ccc32)cc1 -4.8
COc1ccc(OC)c(NC(=O)COC(=O)Cc2ccc(-c3ccccc3)cc2)c1 7.52
CC(C)c1ccc(C(C)NCCS(=O)(=O)c2ccc(Br)cc2)cc1 (stereo not drawn) -22.5
Cc1ccc(C)c(N(CC(=O)NC2CCCC2)C(=O)c2csnn2)c1 2.73
Cc1ccc(-n2c(N)cc(=O)nc2SCC(=O)N2CCN(c3ccccc3)CC2)cc1 0.42
N=c1c(C(=O)NCC2CCCO2)cc2c(=O)n3ccccc3nc2n1Cc1ccc(Cl)cc1 (stereo not drawn) 9.79
CN(CCNC(=O)c1ccc(/C=N/O)nc1)Cc1ccccc1 -9.54
CCOC(=O)C1=C(CNCCc2ccc(Cl)cc2)NC(=O)NC1c1cccc([N+](=O)[O-])c1 (stereo not drawn) -1.16
O=C(NCC(c1ccco1)N1CCc2ccccc2C1)c1ccc(F)cc1 (stereo not drawn) -5.25
CCCc1c(-c2ccc(O)cc2)nn(-c2ccc(O)cc2)c1-c1ccc(O)cc1 5.69
Cc1ccc(-c2c(C(=O)N/N=C/c3ccc(OC(C)C)cc3)nnn2-c2nonc2N)cc1 3.66
CCOC(=O)CSc1nc2ccccc2c(=O)n1C1CCCC1 -3.12
CCN1C(=O)/C(=C/C=C2\N(CC)c3cc(S(=O)(=O)N(C)C)ccc3N2c2ccccc2)SC1=S 12.8
CCCCn1c(N)c(N(CCOC)C(=O)c2ccc(-c3ccc(C(C)=O)cc3)o2)c(=O)[nH]c1=O 1.96
CC(C)CN(C(=O)C1CC1)c1c(N)n(Cc2ccccc2)c(=O)[nH]c1=O 3.38
CCOC(=O)CC(NS(=O)(=O)c1ccc(OC)c(C)c1)c1cccc([N+](=O)[O-])c1 (stereo not drawn) -2.2
Clc1ccc2nc(CN3CCCc4ccccc43)cn2c1 -1.82
Cc1cc(Cl)ccc1OC(C)C(=O)Nc1ccccc1N1CCOCC1 (stereo not drawn) 25.1
